# Test results: PubChem BioAssay (NCATS)
# Records with an inconclusive call do not appear. Entries that show only a call come without a potency. Calls of active or inactive are those of the source. The call rests on the fitted dose curve; in most records, active means well fitted curve in the direction sought with a large enough effect; inconclusive means small, poorly fitted or top-dose-only effect, or another doubt; inactive means no such curve, though single readings can be large; an effect the other way counts as inactive or inconclusive. Where a SMILES comes first, the peptide text is derived from it. [ ]: non-standard residue; d: D form. pGlu = O=C1CC[C@@H](C(=O)O)N1; Thz = O=C(O)[C@@H]1CSCN1
# Experiments:
# [1] = Primary qHTS for inhibitors of nuclear receptor binding SET domain protein 2 (NSD2) in an isogenic RCH-ACV NSD2 p.E1099K mutant (9B) (AID 1645876)
# [2] = Primary qHTS for inhibitors of nuclear receptor binding SET domain protein 2 (NSD2) in an RCH-ACV wild type WT cells (2C) (AID 1645877)
# Further: nearly all actives have a fitted effect of over 70% in size.
# Potency means the concentration at half of the fitted maximal effect.
SMILES,Potency [1],Potency [2]
Nc1ncnc2c1c(I)cn2[C@@H]1C[C@H](N)[C@@H](O)[C@H]1O,18.4 µM (active),23.1 µM (active)
O=C(Nc1ccc2c(c1)CCN(Cc1ncn[nH]1)C2)c1ccccc1-c1ccc(C(F)(F)F)cc1,inactive,–
CCOC(=O)c1ccccc1O,inactive,inactive
Nc1ccc(C(=O)O)c(O)c1,inactive,inactive
CCCCCCCCCCCCOCCO,inactive,–
COc1cc2c3cc1Oc1cc(ccc1O)C[C@@H]1c4c(cc(OC)c(O)c4Oc4ccc(cc4)C[C@@H]3N(C)CC2)CC[N+]1(C)C,inactive,inactive
CCCSc1ccc2nc(NC(=O)OC)[nH]c2c1,0.422 µM (active),0.266 µM (active)
C[C@H](O)[C@H](O)[C@H]1CNc2nc(N)[nH]c(=O)c2N1,inactive,inactive
CC(N)C(=O)OC(C)(C)Cc1ccc(Cl)cc1 (stereo unspecified),inactive,–
Oc1c(Br)cc(Br)c2cccnc12,3.76 µM (active),3.35 µM (active)
CC(=O)O[C@H]1C[C@@]2(C)[C@@H](C[C@@H](O)[C@H]3[C@@]4(C)CC[C@@H](O)[C@@H](C)[C@@H]4CC[C@@]32C)/C1=C(\CCC=C(C)C)C(=O)O,inactive,inactive
O=C1CC[C@@H](C(=O)N2CSC[C@H]2C(=O)O)N1 ([pGlu]-[Thz]-OH),inactive,inactive
O=C(O)CC1CC(c2ccccc2)=NO1 (stereo unspecified),inactive,inactive
CN1[C@@H]2CC[C@H]1CC(OC(c1ccccc1)c1ccccc1)C2 (stereo partly specified),inactive,–
C[N+]1(C)[C@@H]2CC(OC(=O)[C@H](CO)c3ccccc3)C[C@H]1[C@@H]1O[C@@H]12 (stereo partly specified),inactive,inactive
